Results filed as inconclusive are left out. Calls of active or inactive are those of the source. Unless noted, calls come from the whole dose curve; as a rule, active = well fitted curve in the direction sought with a large enough effect; inconclusive = small, poorly fitted or top-dose-only effect, or another doubt; inactive = no such curve, though single readings can be large; an effect the other way counts as inactive or inconclusive.
Tests used:
[1] = Primary qHTS for small molecule stabilizers of the endoplasmic reticulum resident proteome: Secreted ER Calcium Modulated Protein (SERCaMP) assay (AID 1508630)
Outline: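 GLuc-SERCaMP-expressing SH-SY5Y cells, pretreated 16 h with compound, are challenged with thapsigargin to empty ER calcium stores; after 4 h, coelenterazine is added directly to the medium and luminescence is imaged.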

[2] = system: Zika virus NS2B-NS3 protease (linked construct); test: Primary screen NINDS Rhodamine qHTS for Zika virus inhibitors (AID 1347160); note: potency is the fitted concentration of half-maximal effect; nearly all actives have a fitted effect of over 55% in size
Outline: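 Percent inhibition, normalized to uninhibited and enzyme-free controls, is fitted to a 4-parameter Hill equation. Fluorescence change comes from a 15-min cleavage of 1.5 microM bis-peptide Rhodamine110 substrate by 25 nM linked NS2B-NS3 at room temperature.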

[3] = HPAF-II Cancer Cell Toxicity qHTS against the NCATS CANVASS Library (AID 1347346); note: nearly all actives have a fitted effect of over 55% in size; note: potency is the fitted concentration of half-maximal effect
Outline: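 HPAF-II cells were seeded at 1000 cells/well, allowed to settle for 4 h at 37 degrees C, then exposed to compounds in an 11-point series for 72 h. Viability was read by CellTiter-Glo luminescence.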

[4] = OV-SAHO Cancer Cell Toxicity qHTS against the NCATS CANVASS Library (AID 1347348); note: nearly all actives have a fitted effect of over 55% in size; note: potency is the fitted concentration of half-maximal effect
Outline: (§1)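 ATP content after 72 h treatment, detected by CellTiter-Glo luminescence (15min room-temperature development), reflects cell viability. Wells contained 1000 cells and received compounds at 11 concentrations.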

[5] = Panc-1005 Cancer Cell Toxicity qHTS against the NCATS CANVASS Library (AID 1347349); note: nearly all actives have a fitted effect of over 60% in size; note: potency is the fitted concentration of half-maximal effect
Outline: as §1

[6] = U-118MG Cancer Cell Toxicity qHTS against the NCATS CANVASS Library (AID 1347351); note: potency is the fitted concentration of half-maximal effect
Outline: as §1

[7] = UWB1.289-WTBRCA1 Cancer Cell Toxicity qHTS against the NCATS CANVASS Library (AID 1347354); note: potency is the fitted concentration of half-maximal effect
Outline: (§2)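 Cells were seeded at 1000 per well and allowed to settle 4 hours at 37 degrees C before pin transfer of compounds as an 11-point series. Viability was read by CellTiter-Glo luminescence after 72 hours' exposure.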

[8] = HEK-293 Cancer Cell Toxicity qHTS against the NCATS CANVASS Library (AID 1347355); note: nearly all actives have a fitted effect of over 65% in size; note: potency is the fitted concentration of half-maximal effect
Outline: as §2

[9] = HPAF-II 24hr Apoptosis Induction qHTS against the NCATS CANVASS Library (AID 1347356)
Outline: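 HPAF-II cells (500/well) in DMEM + 10% FBS were treated with an 11-point compound series for 24 hours at 37 degrees C. Caspase-3/7 activity was then read by Caspase-Glo DEVD luminescence after 15 min.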

[10] = HEK293 18hr Apoptosis Induction qHTS against the NCATS CANVASS Library (AID 1347357)
Outline: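 HEK293 cells (500/well, DMEM + 10% FBS) treated with an 11-point series for 18 h at 37 degrees C. Caspase-3/7 activity read by Caspase-Glo luminescence after 15 min at room temperature.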

[11] = HEK293 24hr Apoptosis Induction qHTS against the NCATS CANVASS Library (AID 1347359)
Outline: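 Caspase-3/7 activation measured as luminescence from the DEVD-based Caspase-Glo reagent, 15 min at room temperature, following 24-hour compound treatment of HEK293 cells.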

[12] = HPAF-II 18hr Apoptosis Induction qHTS against the NCATS CANVASS Library (AID 1347360)
Outline: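 HPAF-II cells at 500/well were exposed for 18 h at 37 C to an 11-point compound series. Caspase-3/7 activity was read by Caspase-Glo luminescence after 15 min at RT.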

[13] = HEK293 12hr Apoptosis Induction qHTS against the NCATS CANVASS Library (AID 1347361)
Outline: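 HEK293 cells (500/well) were exposed to an 11-point qHTS concentration series for 12 hours at 37 degrees C. Caspase-3/7 activity was then read by DEVD-substrate luciferase luminescence after 15 min at room temperature.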

[14] = biological target: Luciferin 4-monooxygenase (Photinus pyralis) (UniProt P08659); test: Firefly luciferase counterscreen qHTS: Assay Interference Panel against the NCATS CANVASS Library (AID 1347363); note: series mostly up to about 57 µM
Chain of Luciferin 4-monooxygenase (Photinus pyralis) (P08659 whole entry, looked up): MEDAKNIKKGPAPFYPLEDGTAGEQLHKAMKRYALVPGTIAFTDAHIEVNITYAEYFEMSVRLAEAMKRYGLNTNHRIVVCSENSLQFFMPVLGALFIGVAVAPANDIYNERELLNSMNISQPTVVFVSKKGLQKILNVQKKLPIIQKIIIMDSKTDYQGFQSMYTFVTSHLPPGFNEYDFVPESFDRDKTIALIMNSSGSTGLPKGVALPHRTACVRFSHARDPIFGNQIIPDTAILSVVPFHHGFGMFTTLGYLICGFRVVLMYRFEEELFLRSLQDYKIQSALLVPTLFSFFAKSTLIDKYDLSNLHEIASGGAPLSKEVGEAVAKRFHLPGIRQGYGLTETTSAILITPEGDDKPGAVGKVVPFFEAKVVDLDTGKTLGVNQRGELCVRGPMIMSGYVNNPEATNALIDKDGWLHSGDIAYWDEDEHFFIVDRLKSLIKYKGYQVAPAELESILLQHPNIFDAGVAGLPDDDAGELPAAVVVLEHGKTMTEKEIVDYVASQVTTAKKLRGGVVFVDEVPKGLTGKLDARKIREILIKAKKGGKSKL
Outline: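 Luminescence inhibition readout: compounds (11-point qHTS) sat 15 min at room temperature with substrate mix (0.013 mM luciferin and ATP), then firefly luciferase was added and signal read 5 min later.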

[15] = KB-8-5-11 Cancer Cell Toxicity qHTS against the NCATS CANVASS Library (AID 1347364); note: nearly all actives have a fitted effect of over 75% in size
Outline: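 KB-8-5-11 cells (500/well) in DMEM + 10% FBS were exposed to compounds in an 11-point qHTS series for 72 hr at 37C, 5% CO2. Viability was read by CellTiter-Glo luminescence.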

[16] = KB-3-1 Cancer Cell Toxicity qHTS against the NCATS CANVASS Library (AID 1347366); note: nearly all actives have a fitted effect of over 75% in size; note: potency is the fitted concentration of half-maximal effect
Outline: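 KB-3-1 cells (500/well) in DMEM with 10% FBS were exposed to compounds for 72 h at 37C. Viability was read by CellTiter-Glo luminescence.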

[17] = qHTS for ATAD5 Agonist screened against the NCATS CANVASS Library (AID 1347367);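 note: luciferase reporter driven by ATAD5 which rises upon DNA damage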
Outline: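 Luciferase reporter under ATAD5 control, stably integrated in HEK293T cells (2000/well). Compounds (11 points) incubated 16 h at 37C; viability read first by CellTiter-Fluor, then luminescence reporting ATAD5 activation. MMS positive control.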

[18] = G06 Cancer Cell Toxicity qHTS against the NCATS CANVASS Library (AID 1347368); note: nearly all actives have a fitted effect of over 60% in size; note: potency is the fitted concentration of half-maximal effect
Outline: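 G06 dog glioma cells seeded at 500 cells/well were exposed to compounds (11-point qHTS series) for 72 hr at 37C, 5% CO2; viability read as ATP content by CellTiterGlo luminescence.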

[19] = MCF7 Cancer Cell Toxicity qHTS against the NCATS CANVASS Library (AID 1347369)
Outline: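 MCF7 cells (500/well) were exposed 72 h at 37 °C to compounds in an 11-point series. Viability was read as ATP content by CellTiterGlo luminescence.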

[20] = J3T Cancer Cell Toxicity qHTS against the NCATS CANVASS Library (AID 1347371);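 note: J3T is a canine glioma cancer cell line seeded at 500 cells per well; series mostly up to about 46 µM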
Outline: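 J3T dog glioma cells (500 cells/well) were exposed to compounds in an 11-point series for 72 hr at 37C, 5% CO2. Cytotoxicity was read as ATP content by CellTiterGlo luminescence.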

[21] = biological target: Nuclear receptor subfamily 1 group I member 3 (Homo sapiens) (UniProt Q14994); test: qHTS for Constitutive Androstane Receptor (CAR) Antagonist screened against the NCATS CANVASS Library (AID 1347372); note: potency is the fitted concentration of half-maximal effect
Chain of Nuclear receptor subfamily 1 group I member 3 (Homo sapiens) (Q14994 whole entry, looked up): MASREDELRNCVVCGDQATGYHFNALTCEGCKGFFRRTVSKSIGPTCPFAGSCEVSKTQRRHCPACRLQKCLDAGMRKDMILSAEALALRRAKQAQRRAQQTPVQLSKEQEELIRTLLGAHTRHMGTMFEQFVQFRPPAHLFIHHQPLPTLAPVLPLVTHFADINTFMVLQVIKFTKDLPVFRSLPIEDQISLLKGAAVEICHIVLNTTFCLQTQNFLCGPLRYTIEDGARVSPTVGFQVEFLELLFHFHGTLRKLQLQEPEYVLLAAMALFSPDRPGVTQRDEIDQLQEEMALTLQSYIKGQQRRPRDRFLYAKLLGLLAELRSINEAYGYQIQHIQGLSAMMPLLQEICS
Outline: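 HepG2-CYP2B6-hCAR double-stable cells plated, 4hr attach; cpd pin-transferred; CITCO 50 nM final; 24hr 37C/5% CO2; CellTiter-Fluor 1hr (fluorescence), then ONE-Glo luminescence.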

[22] = biological target: Nuclear receptor subfamily 1 group I member 3 (Homo sapiens) (UniProt Q14994); test: qHTS for Constitutive Androstane Receptor (CAR) Agonist screened against the NCATS CANVASS Library (AID 1347373);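 note: every well also contained 1.5 µM PK11195 alongside the test compound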
Outline: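 HepG2 cells stably expressing hCAR and a CYP2B6-2.2kb luciferase reporter were treated for 24hr at 37C with compounds (11-point qHTS) in the presence of 1.5uM PK11195. Reporter activation was read by ONE-Glo luminescence.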

[23] = 10-beta competent E. coli microbial cell viability qHTS against the NCATS CANVASS Library (AID 1347376); note: series mostly up to about 46 µM
Outline: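 10-beta competent E. coli (0.9 OD culture diluted to 0.2 OD) exposed to compounds in an 11-point qHTS series, incubated overnight at 37C, 5% CO2. Viability read as ATP by BacTiter-Glo luminescence after 20 min at room temperature.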

[24] = DH5-alpha competent E. coli microbial cell viability qHTS against the NCATS CANVASS Library (AID 1347377); details: outcome: dose series up to 46.1 µM
Outline: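 DH5-alpha E. coli suspension (0.9 OD culture diluted to 0.2 OD) exposed to compounds in an 11-point series, overnight at 37C, 5% CO2. Viability read as ATP by BacTiter-Glo luminescence after 20 min at room temperature.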

[25] = Inflammasome Signaling qHTS Counterscreen: IL-1-beta AlphaLISA counterscreen against the NCATS CANVASS Library (AID 1347381);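 note: cell-free check with purified IL-1β in medium and no THP-1 cells; series mostly up to about 57 µM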
Outline: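 To flag interference with the AlphaLISA read-out, a known amount of purified IL-1-beta (4 pg) replaced cell supernatant. Detection used anti-IL-1-beta acceptor beads, biotinylated antibody and streptavidin donor beads at room temperature.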

[26] = qHTS for Activators of p53 Stress Response Pathway screened against the NCATS CANVASS Library (AID 1347388)
Outline: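 Beta-lactamase reporter driven by p53 response elements in HCT-116 cells, read as the 460 nm/530 nm emission ratio after CCF4 loading, following 16 h of exposure to an 11-point series. Cell viability was measured in the same wells by CellTiter-Glo luminescence.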

[27] = Secretion counterscreen for inhibitors of the SERCaMP assay screened against the NCATS CANVASS Library (AID 1347390);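 note: light from luciferase secreted into medium read as a measure of general secretion; series mostly up to about 77 µM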
Outline: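 SH-SY5Y cells with constitutively secreted GLuc reporter, 1000 cells/well, treated 20 h at 37C with compounds at 0.001 - 77 uM final; secreted luciferase read as luminescence after coelenterazine; Brefeldin A as positive control.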

[28] = qHTS for activators of dead-cell proteases activity screened against the NCATS CANVASS Library (AID 1347392);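 note: luminescence from protease leaking out of membrane-damaged cells cleaving impermeant substrate; rising signal means more cytotoxicity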
Outline: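 Compounds are pin-transferred onto attached HepG2 cells, giving 11 final concentrations. After 5 h at 37C, AAF-aminoluciferin reagent is added and luminescence is recorded at room temperature.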

[29] = qHTS for inhibitors of ER calcium dysfunction: SERCaMP assay screened against the NCATS CANVASS Library (AID 1347393); note: potency is the fitted concentration of half-maximal effect; nearly all actives have a fitted effect of over 40% in size
Outline: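 Thapsigargin-induced ER calcium depletion drives GLuc-SERCaMP secretion from SH-SY5Y cells; compounds given 16 h beforehand were scored by lowered coelenterazine luminescence after 4 h challenge.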

[30] = Vero-766 cells viability qHTS against the NCATS CANVASS Library: Counterscreen for Zika virus inhibition assay (AID 1347394); note: nearly all actives have a fitted effect of over 60% in size; note: potency is the fitted concentration of half-maximal effect
Outline: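 Vero 766 cells (1000/well), without Zika virus, were exposed to compounds for 72 h at 37C. Viability was measured by CellTiter Glo luminescence. Media-only wells served as 100% inhibition.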

[31] = qHTS for inhibitors of Wild type Zika virus screened against the NCATS CANVASS Library (AID 1347396); note: potency is the fitted concentration of half-maximal effect
Outline: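 Using ATP-based luminescence (CellTiter Glo), this screen scores rescue of Vero 766 cells from wild-type Zika killing at 72 h post-infection. Compounds are tested in a concentration series.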

[32] = Redox Reaction Profiling qHTS: Assay Interference Panel against the NCATS CANVASS Library (AID 1347401)
Outline: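 Cell-free redox surrogate: 5 uM resazurin + 200 uM DTT, 50 mM HEPES pH 7.3/50 mM NaCl; cpds pinned, 11-pt qHTS; Ex525/Em598 read t0 and t=15 min, dark.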

[33] = qHTS for inhibitors of Rabies Virus screened against the NCATS CANVASS Library (AID 1347402; calls by dose curve; note: series mostly up to about 46 µM)
[34] = A2780 Cisplatin Sensitive Ovarian Cancer Cell Toxicity qHTS against the NCATS CANVASS Library (AID 1347353); note: potency is the fitted concentration of half-maximal effect; nearly all actives have a fitted effect of over 60% in size
Outline: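 A2780 cisplatin-sensitive cells (750 per well) were seeded, left 4 h at 37 °C, then pin-dosed in an 11-point series. After 72 h at 37 °C/5% CO2, viability was measured as ATPLite luminescence.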

[35] = qHTS for Hypoxia signaling pathway (HIF-1) antagonists against the NCATS CANVASS Library (AID 1347374)
Outline: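 HRE-bla ME-180 cells (2,000/well, 0.5% dialyzed FBS) were pre-incubated 5 h, then given an 11-point compound series plus CoCl2 (60 uM solution as added) for 17 h at 37C. CCF4 β-lactamase read (ex 405, em 460/530 nm) after 2 h at RT.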

[36] = qHTS for Hypoxia signaling pathway (HIF-1) agonists against the NCATS CANVASS Library (AID 1347375)
Outline: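 HRE-bla ME-180 cells (beta-lactamase reporter under hypoxia responsive element) in 0.5% dialyzed FBS medium, 5 h at 37C, then compound 17 h, 11-point qHTS series. CCF4-AM FRET substrate 2 h RT; 460/530 nm emission read.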

Measured: Potency

CCc1cccc(CC)c1NC1=NCCN1
inactive: [1]

CC1=CC(=O)C2=C(C)C[C@H](O)[C@@H]3[C@H](OC(=O)[C@@H]3C)[C@@H]12
inactive: [3] | [4] | [5] | [6] | [7] | [8] | [9] | [10] | [11] | [12] | [13] | [14] | [15] | [16] | [17] | [18] | [19] | [20] | [21] | [22] | [23] | [24] | [25] | [26] | [27] | [28] | [30] | [31] | [32] | [33]
active: [2] 49.3 µM | [29] 34.3 µM

CCCCC[C@@H]1OC(=O)[C@@H](C)N(C)C(=O)[C@H](CCCCC)OC(=O)C(C)N(C)C(=O)[C@H](CCCCC)OC(=O)[C@@H](C)N(C)C(=O)[C@H](CCCCC)OC(=O)C(C)N(C)C1=O (some centres not stated)
active: [2] 11 µM | [3] 6.68 µM | [4] 3.34 µM | [5] 8.41 µM | [6] 14.9 µM | [34] 7.43 µM | [7] 16.7 µM | [8] 4.18 µM | [16] 9.35 µM | [18] 18.7 µM | [21] 11.7 µM | [35] 11.8 µM | [30] 20.9 µM | [31] 11.7 µM
inactive: [9] | [10] | [11] | [12] | [13] | [14] | [17] | [22] | [36] | [23] | [24] | [25] | [26] | [27] | [32]

From PubChem BioAssay (NCATS)
